KCC2 mod: modulators of human KCC2 chloride dependent transport | Q9H2X9 | KCC2 cells, thallium flux FluoZin-2 fluorescence | B-score of Tl+ flux slope (higher = more flux/activation; lower = inhibition) at 10 µM | hit rate 2.2% among 190,000 | AID 1456;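 active = thallium flux slope and its plate-corrected score both differing from the plate sample mean at a set confidence after two filtering rounds, in either direction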;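 also: slope of fluorescence scaled to starting intensity during 10 to 20 s after thallium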
S1P3 antag: S1P3 (human) receptor antagonism; CHO S1P3 NFAT-BLA reporter, FRET fluorescence, antagonist mode; Q99500; inhibition, % at 4.98 µM; hit rate 0.27% among 170,000;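 active = inhibition above the plate cutoff, the mean inhibition of test wells on that plate plus 3 SD, cut at about 28% in these data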;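 also: cells challenged with S1P at its EC80 of 0.8 µM; blue over green emission ratio from cleaved BLA substrate after 4 h stimulation; 0% = S1P-stimulated wells and 100% = unstimulated DMSO-only wells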
RAM inhibit: blocks the yeast RAM network. inhibition, % at 50 µM. S. cerevisiae dse1pr::URA3 reporter, 5-FOA growth OD615, 2 d; analog-sensitive cbk1-as2 kinase mutant strain. hit rate 1.8% among 190,000. AID 868;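 active = inhibition above a set limit, 3 SD over mean compound inhibition, cut at about 8.4% in these data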;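 also: 0% = DMSO-only wells with no growth and 100% = 10 µM 1-NA-PP1 full growth; inhibition rescues growth on 5-FOA so higher OD means more RAM inhibition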
ROMK primary: modulators of human ROMK potassium channel. P48048. Tet-inducible ROMK, thallium flux fluorescence; actives lie on both sides. hit rate 2% among 130,000. AID 1918. B-score at 10 µM;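 active = signal ratio slope over the read window, or its plate-corrected B-score, at least 3 SD from the plate mean, either direction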;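 also: B-score of the F/F0 ratio slope over 7 to 12 s after thallium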
S1P4 antagonist: human S1P4 receptor antagonism; hit rate 0.26% among 220,000; S1P4-expressing cells, antagonist mode, reporter read-out; inhibition, % at 4.98 µM; in the data active = inhibition above about 29%;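 also: 0% = wells stimulated with agonist and 100% = vehicle wells without agonist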
S1P4 agonist: agonists of human S1P4 receptor. activation, % at 4.98 µM. O95977. hit rate 0.35% among 220,000. S1P4-expressing cell line, agonist reporter assay; in the data active = activation above about 11%;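 also: 0% = DMSO vehicle and 100% = reference agonist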
Numbers without * were called inactive; i = inactive; . = not tested or not shown. An excerpt weighted towards active compounds, which were near 5.1% of everything screened.

SMILES | KCC2 mod | S1P3 antag | RAM inhibit | ROMK primary | S1P4 antagonist | S1P4 agonist
O=C1c2ccccc2C(=O)N1CCCCN(C(=O)c1cccc([N+](=O)[O-])c1)c1ccc(Cl)cc1 | -0.24 | . | 4 | . | 3 | 2
CCc1ccc(/C=C2/SC(N3CCOCC3)=NC2=O)cc1 | -1.2 | -9 | . | . | -18 | 1
CCN(CC)/C(Sc1ccccc1)=C(/C(Cl)=C(Cl)Cl)[N+](=O)[O-] | -1.4 | 4 | 0 | . | -9 | 0
COc1ccc(OCc2nnc(SCC(=O)c3c(N)n(C)c(=O)n(C)c3=O)n2-c2ccccc2F)cc1 | -0.035 | 1 | 11* | -0.61 | -8 | 2
CC(C)CC(=O)NC(=S)N(Cc1ccccc1)Cc1ccccc1 | 49* | 1 | 2 | 0.19 | 1 | -2
CCC(=O)NC1(C(F)(F)F)C(=O)Nc2c1c(=O)[nH]c(=O)n2CC(C)C (centres undefined) | 0.57 | -2 | . | . | -5 | 1
O=C(Nc1ccc(S(=O)(=O)NC2=NCCCCC2)cc1)c1ccc2ccccc2n1 | 0.28 | -1 | 3 | -0.076 | -9 | 1
COc1ccc([N+](=O)[O-])cc1NC(=O)CC1SC(=Nc2cccc(C)c2C)N(/N=C/c2cccc(OC)c2OC)C1=O (centres undefined) | 0.56 | -2 | 10* | 1.2 | 8 | -3
COc1ccc(OCC(=O)NNC(=O)C(=O)Nc2ccc(C)cc2)cc1 | 22* | -5 | 4 | 0.00081 | -9 | -1
Cc1cccc(NC(=O)CSc2nnc(-c3cnccn3)n2Cc2ccco2)c1 | -0.34 | . | 9.9* | . | 7 | -2
COc1cccc2sc(Nc3nnc(-c4cccs4)o3)nc12 | 58* | 14 | 1 | . | 3 | -1
CCOC(=O)c1sc(NC(=O)Nc2cccc(Cl)c2)cc1C | 0.23 | 0 | 9.0* | -0.52 | 3 | 1
CN(CC(=O)Nc1ccc(N2CCOCC2)cc1)Cc1cc(=O)n2ccsc2n1 | 0.72 | -8 | 1 | 0.65 | -3 | 2
CS(=O)(=O)c1sc2nc(-c3cccs3)cc(-c3ccccc3)c2c1N | 0.01 | 35 | 11* | . | 7 | 0
CCOC(=O)c1nnc(-c2ccccc2)nc1Sc1ccccc1Cl | -0.47 | . | 11* | 0.78 | -17 | -2
Oc1ccccc1CNc1ccc(Br)cn1 | 20* | . | 0 | . | 1 | 2
COP(=O)(OC)C(Nc1ccc([N+](=O)[O-])cc1)c1ccccc1 (centres undefined) | -0.43 | -1 | . | . | 4 | 0
Cn1cccc1/C=N/n1c(-c2ccc(C(C)(C)C)cc2)n[nH]c1=S | 13* | . | 0 | . | -17 | 2
Cc1ccc(S(=O)(=O)N(CC(=O)Nc2ccccc2C(=O)O)c2ccc(Cl)cc2)cc1 | -2.2 | -14 | 8.5* | -0.23 | -15 | 2
CSc1ccc(S(=O)(=O)NCCCOC(C)C)cc1 | 0.52 | -6 | -1 | 0.64 | 7 | 2
COc1ccc(S(=O)(=O)Nc2cc3c(cc2C(C)=O)OCO3)cc1 | -0.054 | -21 | 1 | 3.9 | 15 | -1
CCOc1ccc(S(=O)(=O)NCCC2=CCCCC2)c2ccccc12 | 0.51 | . | 11* | . | -7 | -1
CC(C)(C)OC(=O)N[C@@H](Cc1ccccc1)c1nnc(S(=O)(=O)Cc2ccccc2)o1 | -1.1 | -9 | 5 | -0.14 | 73* | -4
O=C(Cc1ccc(S(=O)(=O)N2CCOCC2)s1)Nc1ccc2c(c1)CCC2 | -0.12 | -8 | 9.4* | . | 0 | 1
CCOC1=NN(c2ncc(C(F)(F)F)cc2Cl)C(=O)/C1=C/N(C)C | . | -16 | -1 | 0.071 | -12 | -1
CC(NC(N)=O)C(=O)NCC(=O)OCc1ccccc1 (centres undefined) | 1 | -1 | -1 | 0.11 | -10 | -3
c1ccc(C2=Nn3c(nnc3-c3cc(-c4ccccc4)n[nH]3)SC2)cc1 | 0.14 | 18 | 8.6* | . | -26 | 1
Cc1cc(-c2cc(C(=O)NCc3ccccc3)on2)nc(NC2CCCC2)n1 | -1.1 | . | . | . | . | .
COc1cc2c(cc1NC(=S)Nc1cccc3ccccc13)oc1ccccc12 | -0.029 | . | 4 | 1.4* | -4 | -2

Bioassay records as filed in PubChem BioAssay.
